From PubChem BioAssay (NCI)
This is part of a sample that, as a whole, favours compounds with a hit. Of some 83,000 tested, about 20% had one in any assay.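 Percent growth is the endpoint: 0 to 100 indicates growth inhibition (40 means 60% inhibition), 0 means no net growth, and negative values indicate cell death.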 Activity calls are given as the source filed them. The calls were made as follows: active = growth percent below 10; inactive = the rest.

Tests used:
Experiment in all cases: NCI-60 one-dose screen, 48 h (100 = growth as untreated, 0 = no growth, -100 = all killed)
Settings in all cases: 10 µM
[1] = system: NCI-H23 lung
[2] = system: NCI-H226 lung
[3] = system: NCI-H322M lung
[4] = system: HOP-62 NSCLC
[5] = system: NCI-H460 lung
[6] = system: NCI-H522 lung
[7] = system: A549/ATCC NSCLC
[8] = system: 786-0 renal
[9] = system: COLO 205 colon
[10] = system: DU-145 prostate

Measured: growth

Cc1ccc(NC(=O)CSc2nc3ccccc3c(=O)n2CCc2ccccc2)c(C(=O)O)c1
inactive: [1] 101% | [2] 101% | [3] 90.9% | [4] 94.4% | [5] 110% | [6] 90.1% | [7] 98% | [8] 90.5% | [9] 103% | [10] 117%

O=c1[nH]c2ccc(Cl)cc2c2ccccc12
inactive: [1] 86.6% | [2] 85.1% | [3] 42.5% | [4] 72.2% | [5] 42.7% | [6] 109% | [7] 79.5% | [8] 49.5% | [9] 86.5% | [10] 78.2%

COc1ccc(N2C(=O)C3c4[nH]c5ccc(OCc6ccccc6)cc5c4C4CCC(C(C)C)CC4C3C2=O)cc1 (stereo not given)
inactive: [1] 104% | [2] 104% | [3] 102% | [4] 113% | [5] 103% | [6] 34.6% | [7] 99.4% | [8] 97.6% | [9] 102% | [10] 113%

Oc1[nH]c2ccc(Cl)cc2c1/C=c1/ccc2c(c1)N=C(c1cccs1)N=2
inactive: [1] 64.4% | [2] 85% | [3] 78.4% | [4] 83.1% | [5] 66.1% | [6] 53.3% | [7] 63.5% | [8] 66.7% | [9] 73% | [10] 58.7%

Cc1ccc(Nc2cc(C)nc(NCCCNc3ccnc4cc(Cl)ccc34)n2)cc1
active: [3] -31.8% | [4] -12.4% | [5] -45.4% | [6] -83.5% | [7] -69.3% | [8] -100% | [9] -88.2% | [10] -17.8%
inactive: [1] 17.6% | [2] 48.5%

CC(C)(C#N)Nc1ccccc1
inactive: [1] 108% | [2] 95.8% | [3] 124% | [4] 108% | [5] 109% | [6] 94.1% | [7] 96.9% | [8] 101% | [9] 109% | [10] 118%

COc1ccc2nc3ccccc3c(NCCNCC(C)O)c2c1 (stereo not given)
active: [1] -2.17% | [2] -4.19% | [3] -3.32% | [4] -13.6% | [5] -10.8% | [6] -26.5% | [7] -36.4% | [8] 0.024% | [9] -27.5% | [10] 9.52%

CCCCC/C=C/C(=O)CCc1ccc(O)c(OC)c1
inactive: [1] 89.2% | [2] 87.8% | [3] 106% | [4] 107% | [5] 97.3% | [6] 60.8% | [7] 82.6% | [8] 91.1% | [9] 108% | [10] 76.9%

O=C1/C(=C\c2cn(C(=O)c3ccc(Cl)cc3)c3ccccc23)c2ccccc2N1C(=O)c1ccc(Cl)cc1
active: [6] 6.02%
inactive: [1] 83.2% | [2] 89.4% | [3] 98.6% | [4] 61.4% | [5] 86% | [7] 63.3% | [8] 93.7% | [9] 105% | [10] 85.1%

COc1ccccc1CNCCN1C(=O)c2ccc3c4c(ccc(c24)C1=O)C(=O)N(CCNCc1ccccc1OC)C3=O
active: [1] -70.5% | [2] -74.7% | [3] -65.4% | [4] -79.8% | [5] -91.3% | [6] -83.4% | [7] -93% | [8] -82.4% | [9] -97.5% | [10] -100%

CC(C)C[C@H](NC(=O)[C@H](Cc1cccc2ccccc12)NS(=O)(=O)c1cccc2cccnc12)B(O)O
active: [1] -52.9% | [2] -66.6% | [3] -9.95% | [4] -72.3% | [5] -53.2% | [6] -56.4% | [7] 5.39% | [8] -19.4% | [9] -36.5% | [10] -20.7%

Clc1cccc(-c2nc(-c3cccs3)no2)c1
inactive: [1] 92.8% | [2] 100% | [3] 114% | [4] 97.8% | [5] 110% | [6] 92% | [7] 94.1% | [8] 99.6% | [9] 114% | [10] 120%

CNc1ncc(-c2ccc(C(F)(F)F)cc2)c(NC2CCCCCC2)n1
inactive: [1] 62.6% | [2] 70.3% | [3] 76.6% | [4] 92.6% | [5] 87.8% | [6] 57.6% | [7] 69.1% | [8] 79.4% | [9] 68.5% | [10] 91%

O=C1OCC2=C1C(c1cccc(Br)c1)c1cc3c(cc1N2CCO)CCC3 (stereo not given)
inactive: [1] 21.1% | [3] 36.8% | [4] 28.4% | [7] 12.5% | [8] 19.1%
active: [2] -15.7% | [5] -6.92% | [6] -31.4% | [9] -29.1% | [10] -28.9%

COc1ccc(-c2ccc3cc(C(=O)Nc4ccc(O)c(C(=O)/C=C/c5cc(OC)c(OC)c(OC)c5)c4)ccc3c2)cc1
inactive: [1] 94.3% | [2] 82.5% | [3] 100% | [4] 114% | [5] 95.9% | [6] 87.7% | [7] 92.6% | [8] 102% | [9] 109% | [10] 102%

O=[N+]([O-])c1ccc(Oc2cc(Cl)c(Cl)cc2Cl)c(C(F)(F)F)c1
inactive: [1] 111% | [2] 94.6% | [3] 98.1% | [4] 95.3% | [5] 97.7% | [6] 87.1% | [7] 91.1% | [8] 107% | [9] 122% | [10] 104%

c1ccc([C@H]2CN3CCSC3=N2)cc1
inactive: [1] 96.8% | [2] 97.4% | [3] 101% | [4] 109% | [5] 114% | [6] 90.8% | [7] 102% | [8] 99.3% | [9] 106% | [10] 92.1%

CC1(C)CCC(=NNC(N)=S)CC1
inactive: [1] 99.1% | [2] 110% | [3] 115% | [4] 111% | [5] 104% | [6] 97.1% | [7] 106% | [8] 113% | [9] 125% | [10] 111%

O=C1N=NC2=C1c1c3ccccc3c(O)n1CC2
active: [6] -36.3%
inactive: [1] 96.7% | [2] 105% | [3] 98.9% | [4] 91.6% | [5] 110% | [7] 45.1% | [8] 101% | [9] 129% | [10] 121%

O=C1NC(=O)N(Cc2ccccc2)CC1Br (stereo not given)
inactive: [1] 52.6% | [2] 83.2% | [3] 104% | [4] 79.2% | [5] 96.7% | [7] 102% | [8] 63% | [9] 64.9% | [10] 104%
active: [6] -9.22%

O=C(Nc1ccccc1)Nc1cccc(-n2cc(-c3ccncc3)c(-c3ccc(O)c(Cl)c3)n2)c1
inactive: [1] 74.2% | [2] 93.8% | [3] 43.3% | [4] 77.7% | [5] 25.2% | [6] 51.4% | [7] 35.5% | [8] 38.5% | [9] 111% | [10] 71.1%

CN(C)C(=S)N/N=C\C=N/NC(=S)N(C)C
inactive: [1] 62.6% | [2] 76.9% | [3] 48.9% | [4] 92.9% | [5] 23.7% | [7] 40.1% | [8] 85.3% | [10] 37.4%
active: [6] 1.5% | [9] -1.67%

CC/C(=N\N=C(/CC)c1ccc(Br)cc1)c1ccc(Br)cc1
inactive: [1] 86.2% | [2] 94% | [3] 108% | [4] 94.9% | [5] 105% | [6] 71.5% | [7] 98.7% | [8] 98.9% | [9] 100% | [10] 116%

C#Cc1ccc(-n2c(/C=C/c3ccc(C(F)(F)F)cc3)nc3ncccc3c2=O)cc1
active: [2] -42.7% | [6] 4.27%
inactive: [1] 78.4% | [3] 33.7% | [4] 37.6% | [5] 72.1% | [7] 23.6% | [8] 53% | [9] 18.6% | [10] 46.2%

COc1ccc(Nc2nc3ccc(NC(=O)NC4CCCCC4)cc3[nH]c2=O)cc1
inactive: [1] 94.1% | [2] 94.5% | [3] 96.1% | [4] 83.9% | [5] 102% | [6] 87.3% | [7] 89.5% | [8] 72.7% | [9] 112% | [10] 107%

COc1ccc(-c2nn(-c3cccc(NC(=O)c4ccc(N5CCOCC5)c(C(F)(F)F)c4)c3)cc2-c2ccncc2)cc1Cl
inactive: [1] 83.2% | [2] 83.6% | [3] 80.3% | [4] 73.7% | [5] 62.1% | [6] 41% | [7] 54.7% | [8] 37.9% | [9] 54.6% | [10] 91.8%

OCC1OC(n2cnc3c(N/N=C\c4ccccn4)ncnc32)C(O)C1O (stereo not given)
inactive: [1] 27.1% | [2] 11.3% | [4] 10% | [6] 38.7% | [7] 24.6% | [8] 16.2% | [9] 22.7% | [10] 17.7%
active: [3] 7.28% | [5] 1.62%

CN(C)C=Nc1cc(Cl)ccc1Cl
inactive: [1] 101% | [2] 96.3% | [3] 104% | [4] 99.9% | [5] 116% | [6] 97.2% | [7] 92.1% | [8] 111% | [9] 109% | [10] 117%
